Compound activity deposited in PubChem BioAssay by several laboratories.
A selection: hits, their analogues and other compounds. The true share with any hit is near 3%.
TWEAK-Fn14 inh – inhibitors of TWEAK-Fn14 interaction signaling | TWEAK-stimulated Fn14 reporter cells, luciferase luminescence, 8 h | inhibition, % at 10 µM | 360,000 tested, 2% active; in the data active = inhibition above about 50%
TROY signal inh – blocks TROY-dependent signaling in reporter cells; Q293 LMP1-TROYcd NF-kB luciferase reporter, 4 h; inhibition, % at 10 µM; 360,000 tested, 0.98% active; AID 1347056;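 active = compounds whose plate-normalised and pattern-corrected inhibition of the luciferase reporter signal at the single screening dose is 50% or more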
MITF TRPM1 HTS – increases MITF-driven TRPM1 promoter luciferase signal; SK-MEL-5 TRPM1-promoter luciferase, 24 h; % of positive control, neutral wells = 0; activation, % at 12.5 µM; 300,000 tested, 0.75% active; AID 588334;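 active = mean activation of at least 80% with every replicate also reaching 80%; inconclusive = mean reaches 80% but some replicate falls short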;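 also: 0% = neutral control wells and 100% = parthenolide positive control wells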
LGR2 inh – inhibitors of bursicon-induced Drosophila LGR2 receptor cAMP signaling; HEK293 LGR2, CRE-luciferase, bursicon-stimulated, 4 h; inhibition, % at 9.99 µM; 380,000 tested, 0.35% active;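 active = drop in luminescence signal, shown as inhibition above about 50% in the replicate tests, limit read from the data, passing the limit was not always enough; inconclusive = probably only some replicates passing the limit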;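 also: agonist challenge used bursicon conditioned medium at about half maximal strength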
TRPM1 prom inh – inhibitors of MITF-driven TRPM1 promoter in melanoma cells; AID 488899; inhibition, % at 12.5 µM; SK-MEL-5 TRPM1 promoter luciferase, 24 h; 330,000 tested, 0.83% active;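 active = mean inhibition across replicates of 60% or more, whatever share of single replicates reaches that level; inconclusive = some that reach 60%, reason not given; inactive = mean inhibition across replicates below 60%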
EBV LMP1 NFkB – Epstein-Barr LMP1 NF-kappaB reporter inhibition. LMP1-induced NF-kappaB luciferase reporter cells, luminescence. inhibition, % at 12.5 µM. 350,000 tested, 0.69% active; in the data active = inhibition above about 41%; inconclusive = no clear call, values can overlap the other calls;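 also: 0% = neutral control wells and 100% = reference inhibitor control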
* marks the source's active call; other numbers are inactive results; ? = inconclusive; / = no result given; ! = a repeat was not active.

SMILES | TWEAK-Fn14 inh | TROY signal inh | MITF TRPM1 HTS | LGR2 inh | TRPM1 prom inh | EBV LMP1 NFkB
CCCCOc1ccc(-c2cn3ccccc3n2)cc1[N+](=O)[O-] | -69.2 | -75.4 | 66.8 | -164.1 | -59.4 | -10.7
O=C(CCl)Nc1cccc(S(=O)(=O)NC2=NCCCCC2)c1 | -0.1 | 4.2 | -76.2 | -6.2 | 75.6* | -60.0
S=C(NNc1ccnc2cc(Cl)ccc12)Nc1ccc(Cl)cc1Cl | 7.1 | 19.5 | -65.2 | -12.8 | 64.5* | 10.9
CCN1CCN(c2ncnc3c2cnn3-c2ccc(Cl)cc2)CC1 | 8.8 | 40.9 | 42.0 | / | -43.2 | -20.6
CC(Nc1cccc2ccccc12)C(=O)N/N=C/c1ccc([N+](=O)[O-])cc1 (stereo not given) | 100.3* | 44.7 | 1.1 | -12.6 | 5.4 | 0.4
Cc1csc2ncnc(N3CCN(C(=S)Nc4ccc(C(F)(F)F)cc4)CC3)c12 | 50.8* | 48.3 | / | 22.9 | 1.3 | 5.6
CC1=NN(c2ccccc2)C(=O)/C1=C\C=C\c1ccccc1 | 94.0* | 49.4 | / | 28.2 | / | /
CCCc1cc(NCCCN2CCOCC2)n2c(nc3ccccc32)c1C#N | 82.1* | / | 0.0 | / | -2.0 | -14.0
Cc1cccc(/C=C2/Sc3ccc(C(=O)NCCN4CCCC4)cc3NC2=O)c1 | -10.4 | -3.2 | -87.3 | -61.3 | 88.6* | -6.1
Cc1cccc(NC(=O)C[C@H]2CC[C@H]3[C@@H](COc4ccc(NC(=O)NC(C)C)cc4C(=O)N3C)O2)c1 | / | / | / | 0.4 | / | /
COc1cccc(/C=C2/Sc3ccc(C(=O)NCCN4CCCCCC4)cc3NC2=O)c1 | -18.3 | 2.3 | -73.6 | -2.5 | 74.5* | -18.9
COCCNc1oc(-c2ccc(Cl)cc2)nc1C#N | -15.6 | -58.8 | 81.3* | / | -79.9 | -21.8
Cc1cc(/C=C2\SC(=O)N(C)C2=O)c(C)n1-c1ccc(O)cc1 | 87.1* | 17.7 | 8.4 | 42.4 | -9.2 | -75.4
C[C@@H]1CN([C@@H](C)CO)C(=O)Cc2cc(NC(=O)C3CCCCC3)ccc2O[C@@H]1CN(C)C(=O)NC1CCCCC1 | / | / | / | 6.1 | / | /
C/C(=N\Nc1cccc2cccnc12)c1ccccc1O | 29.2 | -6.6 | 2.7 | -46.4 | -3.2 | -83.5
COC(=O)c1ccccc1NC(=O)c1c(O)c2c([nH]c1=O)CCCC2 | -29.4 | -17.6 | 3.5 | / | -0.9 | -7.5
Cc1ccc(NC(=O)CCC(=O)c2cccs2)nc1 | 8.7 | -37.9 | 20.7 | -51.3 | -17.4 | -18.7
COc1cccc(C(=O)Oc2ccc(/C=N/Nc3ccc(C(=O)O)cc3)cc2OC)c1 | 60.5* | -5.1 | -11.5 | 15.5 | 13.3 | -7.3
CO[C@H]1CN(C)C(=O)c2ccc(NS(=O)(=O)c3ccccc3)cc2OC[C@@H](C)N(Cc2ccccn2)C[C@@H]1C | / | / | / | -5.0 | / | /
Cc1ccc(NC(=O)c2ccc([N+](=O)[O-])o2)c(C)c1 | 23.0 | 10.8 | -24.7 | -21.2 | 23.3 | -21.1
CC1=Nn2c(nnc2-c2ccccc2Cl)SC1 | 6.1 | -8.4 | / | / | -1.0 | 3.3
COc1cc(CNCCCN2CCOCC2)cc(Br)c1OCc1ccc(Cl)cc1 | -51.1 | -24.5 | -49.1 | 98.8* | 49.9 | -51.6
COC(=O)N=Nc1c(O)[nH]c2ccc(Br)cc12 | -24.2 | 2.3 | -11.6 | -2.9 | 9.8 | 20.1
COc1ccc(C(=O)Nc2nc(-c3ccc([N+](=O)[O-])cc3)c(-c3ccccc3)s2)cc1 | 56.7* | 6.0 | -2.0 | / | 1.0 | 20.1
O=C(COc1ccc(Cl)cc1Cl)NC1CC1 | -8.3 | -20.3 | / | -24.2 | / | -16.9
SMILES | TWEAK-Fn14 inh | TROY signal inh | MITF TRPM1 HTS | LGR2 inh | TRPM1 prom inh | EBV LMP1 NFkB
Cc1ccccc1NC1=CC(=O)CC(C)(C)C1 | 4.1 | 14.9 | 3.1 | -27.4 | -3.8 | 1.8
COc1cc(/C=N/Nc2ccc3ccccc3c2)ccc1OC(=O)c1ccco1 | 51.3* | 45.6 | -9.2 | -3.0 | 7.8 | -7.5
COc1ccc(S(=O)(=O)N(C)C[C@@H]2Oc3c(NC(=O)Nc4ccc(F)cc4)cccc3C(=O)N([C@@H](C)CO)C[C@@H]2C)cc1 | / | / | / | -4.4 | / | /
Cc1ccc(S(=O)(=O)N2CCN(c3cc4c(cc3[N+](=O)[O-])n(C)c(=O)n4C)CC2)cc1 | 34.9 | 50.6* | -7.8 | 9.4 | 11.8 | 3.9
C[C@@H]1CCCCO[C@H](CN(C)S(=O)(=O)c2ccc(Cl)cc2)[C@H](C)CN([C@@H](C)CO)C(=O)c2cc(NC(=O)c3ccncc3)ccc2O1 | / | / | / | -14.7 | / | /
CCN(CC)S(=O)(=O)c1cccc(C(=O)N/N=C(\C)c2ccc(O)cc2O)c1 | -0.2 | 7.1 | -69.3 | 4.4 | 70.9* | -15.5
